Among the data in PubChem BioAssay AID720487 (Milwaukee Institute for Drug Discovery, 2013) are fluorescence interference ratio values, retold here.

Some of the results follow. A number with no mark means an inactive call. Calls of active or inactive are those of the source.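 How the source made its calls: active means fluorescence interference ratio at or above 1.2, signal boosting, or at or below 0.8, signal quenching; inactive means ratio between 0.8 and 1.2.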

This experiment in a line: Cy5 fluorescence interference with SSB-bound oligo, artefact control for HCV NS3 helicase inhibitor project, biochemical, E. coli SSB, selected ChemBridge compounds (AID 720487).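 Further: ratio of compound well signal to mean negative control signal so 1 means no effect.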 The following applies: Cy5-dT15/E. coli SSB fluorescence interference; at 100 µM; actives lie on both sides.
As for `O=c1c2c(nc3cc(-c4cccc(F)c4)[nH]n13)CCS2`, the fluorescence interference ratio is 0.862. For `Cc1ccc(C(=O)C[n+]2cc(-c3ccccc3)n3c2CCCCC3)cc1`, the fluorescence interference ratio was 1.01.

In the case of `O=C(NC(=S)Nc1ccc(-c2nc3cc(Cl)ccc3o2)cc1)c1ccco1`, the fluorescence interference ratio was 0.991.

With `CCN(CC)c1ccc(C=C2C(=O)N(C)C(=O)N(C)C2=O)c(O)c1`, the fluorescence interference ratio is 1.15. To `CCN(CC)c1ccc(NC(=O)/C(=C\c2ccccc2)NC(C)=O)cc1` belongs 1.22 (active); to `COc1ccc(N2C(=O)C=CC2=O)c([N+](=O)[O-])c1`, 1; to `Cc1ccc(C(=O)NCCNc2ccc([N+](=O)[O-])cc2)cc1`, 0.915. To `C=CCN1C(=O)/C(=C\c2cc(OC)c(O)c([N+](=O)[O-])c2)C(=O)NC1=S` belongs 0.902; to `COc1cc(C=C2C(=O)NC(=O)NC2=O)ccc1OCCOc1ccc([N+](=O)[O-])cc1`, 0.897; to `N#Cc1c(N)nc2sc(C(=O)Nc3ccccc3)c(N)c2c1-c1ccco1`, 1.02. The same measure for `CCOc1ccc(C=C2C(=O)NC(=O)NC2=O)cc1Cl`: 0.963; for `COc1cc(/C(O)=C(\C#N)c2nc3ccccc3n2C)cc(OC)c1OC`: 0.913. `CC(C)(C)N1C(=O)NC(=O)C(=Cc2cccs2)C1=O`: the fluorescence interference ratio is 0.954. Turning to `COc1ccc(C(=O)Oc2ccc3oc(=O)cc(C)c3c2)cc1OC`, the fluorescence interference ratio was 0.977. The same measure for `O=C1NC(=O)C(=Cc2cc([N+](=O)[O-])cc(Br)c2O)C(=O)N1`: 0.896.
